The whole screen tested about 4,400 compounds, of which about 390 (8.9%) showed an effect of 50% or more. What follows is part of a selection rich in strong results, with near analogues and random picks from the rest.
Test system: Trypanosoma brucei
Experiment: DNDI: Inhibition of Human African Trypanosomiasis, SBRI 427, in vitro at 2 ug.mL-1
Type: functional

SMILES | % inhibition [%]
COCC(C)N/C(=N\O)c1ccc(Oc2cc(Cl)ccc2Cl)nc1 (stereo not drawn) | 23
COc1ccc(-c2nc(CNCc3cccc(OC)c3)co2)cc1 | -15
Clc1ccc(-c2nc(CNCCCN3CCOCC3)co2)c(Cl)c1 | 23
Cc1ccc(/C(=N/O)N2c3ccccc3CCC2C)c(Oc2ccc3oc4ccccc4c3c2)n1 (stereo not drawn) | -9
Cc1ccc(/C(=N/O)NC2CCCC2)c(OCC2CCCCC2)n1 | 12
O=c1c(Cl)cn(Cc2coc(-c3ccc(C(F)(F)F)cc3)n2)cc1Cl | -5
COCCCNCc1coc(-c2ccccc2)n1 | 38
COc1cc(C)ccc1Oc1nc(C)ccc1/C(=N/O)n1nc(C)cc1C | -5
CCCN/C(=N\O)c1cccnc1Oc1ccc2ccccc2c1 | 25
COc1ccc(Oc2cc(/C(N)=N/O)ccn2)cc1 | 19
CN(Cc1ccco1)/C(=N\O)c1ccc(Oc2c(F)c(F)cc(F)c2F)nc1 | -10
C=CCN(Cc1coc(-c2ccc(C)cc2)n1)C1CCCC1 | 16
CC(C)c1ccc(N/C(=N\O)c2cccnc2Oc2ccc(Cl)cc2)cc1 | 11
Cc1ccccc1-c1nc(CN(CCN(C)C)Cc2ccccc2)co1 | 54
Cc1ccc(/C(=N/O)N2CCCCC2)c(Oc2ccc(-n3ccnc3)cc2)n1 | 12
Cc1cccc(Oc2ccc(/C(=N/O)NC3CC(C)CC(C)(C)C3)cn2)c1 (stereo not drawn) | 47
CCCN/C(=N\O)c1cccnc1Oc1ccccc1OCc1ccccc1 | -7
O/N=C(\NC1CCc2ccccc21)c1cccnc1Oc1ccc2ccccc2c1 (stereo not drawn) | 97
CC(C)c1ccc(Oc2ncccc2/C(=N/O)NCc2c(F)cccc2F)cc1 | 100

SMILES | % inhibition [%]
COc1cccc(-c2nc(CN3CCN(c4ccccn4)CC3)co2)c1 | -9
Cc1ccc(-c2nc(Cn3nc(N)cc3C)co2)cc1 | 99
COc1ccc(-c2nc(CNCc3ccc(C(F)(F)F)cc3)co2)cc1 | 2
O/N=C(\NCc1cccs1)c1ccc(Oc2cccc(F)c2)nc1 | 75
c1ccc(CN2CCC(NCc3coc(-c4cccc5ccccc45)n3)C2)cc1 (stereo not drawn) | 14
CCOc1cccc(-c2nc(CNCCC3CCCN3C)co2)c1 (stereo not drawn) | 99
Cc1cccc(Oc2nc(C)ccc2/C(=N/O)N2CCSCC2)c1 | 1
CSc1ccc(Oc2ccc(/C(=N/O)NC3CCC(C)CC3)cn2)cc1 (stereo not drawn) | 81
COc1ccc(-c2nc(CNCc3ccc(OC)cc3OC)co2)cc1 | 4
Cc1nccn1/C(=N\O)c1ccnc(Oc2ccc(Cl)cc2)c1 | 5
COc1ccc(-c2nc(Cn3ccnc3C(C)C)co2)cc1 | 29
CCOc1ccccc1CN/C(=N\O)c1ccc(C)nc1Oc1ccc(F)cc1 | 20
COc1ccc(Oc2nc(C)ccc2/C(=N/O)NC2CCc3ccccc32)cc1 (stereo not drawn) | 23
O/N=C(\NCc1ccccc1)c1cccnc1Oc1ccc(F)cc1Cl | 94
COc1ccc(-c2nc(CN3CCN(c4ccc(C(C)=O)cc4)CC3)co2)cc1 | 4
Cc1cc(C)cc(Oc2ccc(/C(=N/O)NCC3CC3)cn2)c1 | 99
COc1ccccc1CN/C(=N\O)c1cccnc1Oc1ccc(C(C)C)cc1 | -4
Cc1ccc(/C(=N/O)N2CCSCC2)c(Oc2ccc3ccccc3c2)n1 | 12
Cc1cc(C)cc(CN/C(=N\O)c2ccc(Oc3ccc4oc5ccccc5c4c3)nc2)c1 | 32

From ChEMBL document CHEMBL1857833, “Screening and optimization of specific chemical series against human African Trypanosomiasis (HAT)”
